In all, about 310,000 compounds went through this assay and about 14,000 (4.5%) showed an effect of 50% or more. The effect is printed as a negative number. Shown is part of a subset that was picked to be rich in strong results.
Molecular target: human ether-à-go-go-related gene (hERG) potassium channel (human, UniProt Q12809)
Assay: primary screen, population patch clamp on CHO cells stably expressing hERG; higher = less effect of the substance
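Note: peak tail current of the secondary pulse compared with the same well before compound.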

Sequence of human ether-à-go-go-related gene (hERG) potassium channel (Q12809 whole entry, looked up): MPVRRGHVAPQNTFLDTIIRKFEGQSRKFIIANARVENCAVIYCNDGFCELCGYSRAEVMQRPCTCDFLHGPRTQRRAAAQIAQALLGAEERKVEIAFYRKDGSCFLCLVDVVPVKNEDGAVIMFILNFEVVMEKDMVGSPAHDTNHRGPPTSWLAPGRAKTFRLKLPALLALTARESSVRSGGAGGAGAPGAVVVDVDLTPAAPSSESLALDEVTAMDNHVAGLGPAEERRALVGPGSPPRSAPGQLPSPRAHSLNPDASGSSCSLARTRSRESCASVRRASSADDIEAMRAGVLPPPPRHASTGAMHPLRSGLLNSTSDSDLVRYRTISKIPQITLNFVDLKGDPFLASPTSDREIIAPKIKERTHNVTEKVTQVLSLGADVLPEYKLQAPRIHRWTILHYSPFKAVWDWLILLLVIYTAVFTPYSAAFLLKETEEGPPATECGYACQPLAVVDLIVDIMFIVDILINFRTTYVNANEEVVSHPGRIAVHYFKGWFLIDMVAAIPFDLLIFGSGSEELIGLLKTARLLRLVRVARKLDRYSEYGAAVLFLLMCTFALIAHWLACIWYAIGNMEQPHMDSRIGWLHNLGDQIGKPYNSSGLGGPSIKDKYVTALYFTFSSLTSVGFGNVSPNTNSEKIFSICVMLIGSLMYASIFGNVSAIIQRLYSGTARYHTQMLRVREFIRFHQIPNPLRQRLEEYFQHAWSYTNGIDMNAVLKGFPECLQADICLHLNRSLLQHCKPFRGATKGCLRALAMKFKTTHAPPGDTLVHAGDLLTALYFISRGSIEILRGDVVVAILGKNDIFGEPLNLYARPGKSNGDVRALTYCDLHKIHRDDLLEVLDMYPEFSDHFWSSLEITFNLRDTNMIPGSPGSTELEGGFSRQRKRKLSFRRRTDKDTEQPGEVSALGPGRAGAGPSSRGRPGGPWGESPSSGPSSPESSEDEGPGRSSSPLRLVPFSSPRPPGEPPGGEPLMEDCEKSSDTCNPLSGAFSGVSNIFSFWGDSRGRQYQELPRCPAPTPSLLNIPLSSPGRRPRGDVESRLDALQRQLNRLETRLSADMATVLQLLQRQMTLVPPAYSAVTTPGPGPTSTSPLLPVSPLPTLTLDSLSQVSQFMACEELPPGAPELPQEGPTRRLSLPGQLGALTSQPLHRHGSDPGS

SMILES | hERG current change (%, negative = inhibition) at 10uM
CCC(C)[C@H](NC(=O)N1CC(=O)Nc2ccccc21)C(=O)N1CCC[C@@H]1C(=O)O (stereo partly drawn) | 13.5%
CCN1CCN(c2cc(C)c3cc(NC(=S)N4CCN(c5ccccc5)CC4)ccc3n2)CC1 | -0.088%
COc1ccc(Cn2nnnc2C(c2cc3cccc(C)c3[nH]c2=O)N2CCOCC2)cc1 (stereo not drawn) | -43.6%
CCn1ccnc1CN(C)Cc1cn(-c2ccccc2)nc1-c1ccc(OC)cc1F | -44.9%
CC(C)CN1CCN(Cc2c(F)cccc2Cl)CC1CCO (stereo not drawn) | -10.4%
COc1ccccc1C(CC(=O)Nc1ccc(C)c(C)c1)c1ccc(OC(C)C)cc1 (stereo not drawn) | 10.2%
O=C1c2ccccc2C(=O)N1CCCCN(C(=O)c1cc2ccccc2oc1=O)c1ccc(F)cc1F | 1.03%
Cc1ccc(C(=O)N/C(=C\c2ccccc2F)c2nc(=S)[nH][nH]2)cc1 | 14.4%
S=c1nc(NCCc2ccccc2Cl)c2ccccc2[nH]1 | 20%
O=C(Nc1ccc(N2CCN(C(=O)c3ccccc3)CC2)cc1)c1cccnc1 | -1.77%
CN1CCN(CC(=O)Nc2ccc(OC(F)(F)F)cc2)CC1.Cl | -65.1%
CCN1CCN(CC(=O)N2N=C(c3cccs3)CC2c2ccc(OC)cc2)C(=O)C1=O (stereo not drawn) | -8.83%
CNC(=S)N(Cc1ccc(OC)cc1)Cc1cc2ccc(C)cc2[nH]c1=O | 14%
Cc1cccc(C(=O)C2CCOC(C)(C)C2)c1 (stereo not drawn) | 13%
C=CCN(CC=C)C(=S)NCCc1ccc(OC)c(OC)c1 | -3.41%
COc1ccc(N(CC(=O)NCc2cccnc2)S(=O)(=O)c2c(C)nn(C)c2C)cc1 | 3.1%
CC(C)c1ccc(-c2c(C#N)c(N)nc(SCC(=O)N3CCCCCC3)c2C#N)cc1 | 8.56%
Nc1nc(-c2ccco2)nn1C(=O)CCc1ccccc1 | -0.902%
CC1CN(CC(O)COc2ccc(C(=O)c3ccccc3)cc2)CC(C)O1 (stereo not drawn) | -63.3%
O=C(NC1CCN(C(=O)NCc2ccccc2)CC1)c1ccc(F)cc1 | -15.8%
Cc1ccc2nc(COc3ccc(Cl)cc3)cc(=O)n2c1 | 15%

SMILES | hERG current change (%, negative = inhibition) at 10uM
COc1ccc(-n2c(NN)nc3sc4c(c3c2=O)CCCC4)cc1 | -47.4%
O=[N+]([O-])c1ccc(CN2CCOCCOCCOCC2)cc1 | -59.1%
O=Cc1c[nH]c2ccc(C(=O)c3ccccc3)cc12 | 3.97%
COc1ccc(Cl)cc1NC(=O)CN1CCN(Cc2ccccc2)CC1 | -68.9%
CCCCNc1nc2c(c(=O)n(C)c(=O)n2C)n1CCC | 9.61%
COC(=O)c1cn(NC(=O)C2CCC(C(C)(C)C)CC2)c(=O)c2ccccc12 (stereo not drawn) | 13.7%
O=c1cc(CN2CCN(Cc3ccccc3)CC2)c2cc(O)ccc2o1 | -68.2%
COc1ccc(CC(=O)NCc2nnc(SCC(=O)Nc3nccs3)n2C)cc1 | 17.3%
O=C(NCCCN1CCCC1=O)C(=O)NCC1OCCCN1S(=O)(=O)c1cc(F)ccc1F (stereo not drawn) | 23.8%
Cc1cc(-c2ccc(C)c(S(=O)(=O)NCCCN3CCN(c4ccccc4)CC3)c2)on1 | -33.2%
Cc1cc(Cl)cc(Cl)c1OCCCCN(C)C.O=C(O)C(=O)O | -43.7%
COc1ccc(CCN(C)CCC(=O)Nc2cccc(C)c2)cc1OC.Cl | -65.8%
CC1C(=O)N2CCCc3cc(S(=O)(=O)N4CCN(c5ccc(F)cc5)CC4)cc1c32 (stereo not drawn) | -50.3%
Cc1ccc(-c2noc(-c3ccno3)n2)cc1 | 9.19%
CCC(=O)c1ccc(OCC(O)CN2CC(C)OC(C)C2)cc1.O=C(O)C(=O)O (stereo not drawn) | 14%
CC(=O)N1CCN(C(=O)CCc2nc3ccccc3c(=O)[nH]2)CC1 | 2.7%
O=C(Cc1cccs1)N=Nc1c(O)[nH]c2ccccc12 | 7.07%
COc1ccccc1-n1cc([C@@H]2C[C@H]3CN(c4ccccc4)C(=O)[C@]34CCCN24)cn1 | -17.1%
Cc1cccc(NC(=O)CSCC(=O)N2CCN(c3cccc(C(F)(F)F)c3)CC2)c1 | -21.8%
CC(=O)c1sc(-c2ccc(F)cc2)cc1NS(=O)(=O)c1ccc(C)cc1 | 7.93%
COc1ccccc1CN1CCCC(C(=O)c2ccccc2OC)C1 (stereo not drawn) | -47.2%

— PMC4336329 (PLoS ONE, 2015)
